Laboratory results reported in PubChem BioAssay AID2013 (Sanford-Burnham Center for Chemical Genomics, 2009).
Among all 290,000 compounds or so, about 370 (0.13%) were called active. This is one part of a sample in which actives are shown more often than they occur.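 Rule for the calls: active = spots per cell inhibited over 60%, with over 100 cells counted and total cytoplasm intensity under 500,000; inconclusive = wells with under 100 cells, flagged as likely toxic; inactive = the rest.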 Results with a measured potency or affinity are listed apart.

target: G-protein coupled receptor 55 (Homo sapiens) (UniProt Q9Y2T6); assay: GPR55 antagonists blocking LPI-driven arrestin recruitment, primary screen, imaging, U2OS, beta-arrestin-GFP, LPI agonist (AID 2013); settings: U2OS GPR55 beta-arrestin-GFP translocation imaging, LPI antagonism; at 10 µM; stronger effect = higher value;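 note: U2OS cells stably carrying GPR55 and arrestin-GFP stimulated by 5 µM LPI near EC80; imaged beta-arrestin-GFP aggregate spots per cell after agonist stimulation; plate controls were LPI-stimulated DMSO wells for no effect and DMSO wells without LPI for full effect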
Sequence (Q9Y2T6 whole entry, looked up): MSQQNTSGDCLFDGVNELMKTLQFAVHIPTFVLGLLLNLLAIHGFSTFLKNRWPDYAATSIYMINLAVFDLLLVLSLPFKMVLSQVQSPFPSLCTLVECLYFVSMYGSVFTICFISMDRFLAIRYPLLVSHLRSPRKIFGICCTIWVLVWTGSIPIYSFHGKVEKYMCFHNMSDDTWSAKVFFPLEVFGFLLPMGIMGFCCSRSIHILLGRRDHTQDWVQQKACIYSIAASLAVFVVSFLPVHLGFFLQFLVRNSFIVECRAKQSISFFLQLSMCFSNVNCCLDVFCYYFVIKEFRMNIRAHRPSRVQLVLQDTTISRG

inhibition, inactive:
COc1ccc(OC)c(-n2c(=O)c3ccccc3c3ccccc3c2=O)c1 9.4%
CC(C)=NNc1nc2c(c(=O)[nH]c(=O)n2C)n1CCc1ccccc1 -4.6%
C=C1C(=O)O[C@H]2C[C@]3(C)C([C@@H](OC(=O)/C(C)=C/C)[C@H]12)[C@](C)(O)CC[C@H]3O (some centres not stated) 10.2%
CCOc1cc(-c2noc(CCC(=O)NCC3CCCO3)n2)ccc1OC (configuration not stated) 0%
O=C(COC(=O)C1CC2C=CC1C2)Nc1cccc(S(=O)(=O)N2CCCCC2)c1 (configuration not stated) -15.5%
Cc1ccc(Cn2c(SCC(=O)Nc3cccc(C)n3)nc3c2c(=O)n(C)c(=O)n3C)cc1 4.3%
O=C(CCS(=O)(=O)c1cccc2nonc12)N1CCOCC1 -5.5%
CC1(c2cc([N+](=O)[O-])cc([N+](=O)[O-])c2)CC(C)(C)N(C(=O)c2ccccc2)c2ccccc21 (configuration not stated) -0.2%
COc1cc(/C=N/NC(=O)c2cccc3ccccc23)cc(OC)c1O 16.9%
Cc1ccnc2c(N3C(=O)C4C5c6ccccc6C(c6ccccc65)C4C3=O)cccc12 (configuration not stated) 13.1%
O=C(O)C1C(C(=O)O)C1(c1ccccc1)c1ccccc1 (configuration not stated) -6.8%
Cc1ccc(CNC(=O)c2nnn(CC(=O)Nc3cccc(C)c3C)c2N)cc1 18.1%
CC(C)(C)c1ccc(CN(Cc2ccco2)Cc2nnnn2C2CCCC2)cc1 19.2%
Cc1ccc(S(=O)(=O)N2CC=C(C(=O)NC3CC3)CC2)cc1 17.2%
COc1ccccc1N1CCN(C(=O)c2cc3c(s2)CCCCC3)CC1 6.6%
CCCNc1nc(=S)n(-c2ccccc2)c(C)c1C(C)=O 4.7%
c1ccc(CN2CCC(Nc3nc(-c4cccnc4)nc4ccccc34)CC2)cc1 21.2%
COc1ccc(NC(=O)CCNS(=O)(=O)c2ccc(C)c(C)c2)cc1OC 0.7%
CCCCC(NC(C)=O)c1nc2ccccc2n1CCCC (configuration not stated) 7.3%
COc1cc(S(=O)(=O)N2CCC(C(N)=O)CC2)c(C)cc1C -8.6%
CN(NC(=O)CN1C(=O)c2ccccc2C1=O)C1=NS(=O)(=O)c2ccccc21 -1.6%
CCOc1ccc(N(CC(=O)Nc2ccc(C)c(F)c2)C2=NC3CS(=O)(=O)CC3S2)cc1 (configuration not stated) 2.9%
CC(=O)O[C@@H]1[C@H]2[C@@H](C[C@@H](C)[C@@H]3C=CC(=O)[C@@]13C)OC(=O)[C@@H]2C -2%
Cc1ccc(C(=O)N/C(=C/c2ccco2)C(=O)N2CCCCC2)cc1 -6.4%
CCOC(=O)c1nc(Nc2ccc(C)cc2)c2ccccc2n1 11.6%
CC(=O)c1ccc(NC(=O)COc2ccccc2C(=O)Nc2ccc(C)cn2)cc1 10%
COc1ccc(OC)c(CNc2c(C=O)c(=O)[nH]c3ccccc23)c1 1.2%
CCc1nc(C)cn1S(=O)(=O)c1ccc(Cl)c(Cl)c1Cl 18.7%
C[C@H](NC(=O)c1nc[nH]c1C(=O)NCc1ccc(CNC(=O)OC(C)(C)C)cc1)C(=O)OC(C)(C)C 18.1%
CCOc1ccccc1NC(=O)NC1(C(=O)NCc2cccnc2)CCCCC1 3.3%
CCCNC(=O)c1ccc(C2SCC(=O)N2Cc2ccccc2)cc1 (configuration not stated) 0%
Cc1nnc(-c2cccc(Br)c2)c2cn(-c3cccc(Br)c3)nc12 1.6%
O=C(c1cc(C2CC2)nc2ccc(Br)cc12)N1N=C(C(F)F)CC1(O)C(F)F (configuration not stated) 9.1%
CCN1C(=O)C(O)(CC(=O)c2ccccn2)c2ccccc21 (configuration not stated) 12%
CNc1oc(C)nc1S(=O)(=O)c1ccccc1 -6.5%
CC(=O)c1c(O)cc(O)cc1CC(=O)O 14.6%
O=C(O)c1ccccc1NCc1ccsc1 -6.3%
COc1cc(C2c3c(oc4cc(C)c(C)cc4c3=O)C(=O)N2c2cc(C)ccn2)ccc1O (configuration not stated) 2.8%
Cc1cc2nc(-c3ccc[nH]c3=O)n(Cc3cccc(F)c3)c2cc1C 8.3%
O=C(c1cc2cc(Br)ccc2o1)N1CCN(c2ccccc2)CC1 5.9%
Cc1ccc(NC(=O)C(OC(=O)c2ccccc2Cl)c2ccccc2)cc1Cl (configuration not stated) 13.2%
CC(=O)Nc1cccc(C(=O)OCC(=O)c2ccccc2Cl)c1 -0.6%
COc1ccc(-c2nn(-c3ccccc3)cc2/C=C2/SC(=S)N(CCC(=O)O)C2=O)cc1 2.4%
CN(Cc1ccccc1)C(=O)CCC1CCN(C(=O)CC2=CCCCC2)CC1 0.7%
Cc1ccc(OCC(O)Cn2c3ccccc3c3ccccc32)cc1 (configuration not stated) 6.3%
CCCCCn1c(CNC(C)=O)nc2ccccc21 2.6%
O=C(NC1CCCCC1)C(c1ccco1)N(C(=O)C(F)(F)F)C1CC1 (configuration not stated) -2.5%
N=c1n(Cc2ccccc2)c2ccccc2n1CC(O)COc1ccccc1 (configuration not stated) 50.2%
Cc1ccccc1C(=O)Nc1ccc(S(=O)(=O)Nc2onc(C)c2C)cc1 6.6%
FC(F)(F)c1cccc(Cc2noc(CN3CCC(c4ccncc4)CC3)n2)c1 5.1%
O=C(Cn1cnc2ccccc2c1=O)Nc1cccc(-c2nnc3n2CCCCC3)c1 -5.4%
CCOC(=O)CC1C(=O)NCCN1c1nc2ccc(C)cn2c(=O)c1/C=C1\SC(=S)N(CC(C)C)C1=O (configuration not stated) 26.9%
CCOC(=O)c1c(C)[nH]c(C)c1S(=O)(=O)N(C)CC(=O)Nc1cccc(F)c1 8%
Cc1nc(N2CCN(S(=O)(=O)c3ccccc3)CC2)c2c3c(sc2n1)CC(C)CC3 (configuration not stated) 14.2%
COC(=O)C1CCN(C2=C(NS(=O)(=O)c3ccc(Cl)cc3)C(=O)c3ccccc3C2=O)CC1 2%
CC(=O)N(c1ccccc1)C1CCCC1 3.9%
Cc1ccc(OCC(O)Cn2c(=N)n(Cc3ccccc3)c3ccccc32)cc1 (configuration not stated) 13.1%
CCOC(=O)CSc1nc2c(sc(=S)n2-c2ccc(OCC)cc2)c(=O)[nH]1 -5.3%
CCN1C(=O)C(O)(C2COC(C)(C)CC2=O)c2ccccc21 (configuration not stated) 7.4%
O=C(/C=C/c1cccc(Br)c1)NCC1CCCCC1 -3.3%
O=C(Nc1ccccc1)c1nnsc1S(=O)(=O)c1ccc(Cl)cc1 4.3%
CCOCCc1nn2c(=O)cc(CSCC(=O)Nc3ccc(OC)cc3)nc2s1 16.4%
Cc1ccc(C(=O)Nc2ccccc2N2CCCC2)cc1 -6.2%
CC12CCC(C(=O)N(Cc3ccccc3)Cc3ccccc3)(OC1=O)C2(C)C (configuration not stated) 3.1%
CCOC(=O)c1c(CN(C)C)n(-c2ccccc2)c2cc(Br)c(OC)cc12 -15.4%
Cc1c(Nc2cc(N3CCOCC3)c3nonc3c2[N+](=O)[O-])c(=O)n(-c2ccccc2)n1C 18.1%
C=CCN1C(=O)SC(Cc2cccc(OC)c2O)C1=O (configuration not stated) -4.5%
ONC(=Nc1ccccc1)c1ccc(Cl)cc1 19.2%
COc1ccc(C2c3c(-c4ccccc4O)n[nH]c3C(=O)N2CCc2ccc(OC)c(OC)c2)cc1 (configuration not stated) 9.9%
COC(=O)C1=C(C)OC(N)=C(C#N)C1c1ccccc1F (configuration not stated) 9%
O=C1NC(=S)N/C1=C/c1cc2c(cc1[N+](=O)[O-])OCO2 4.7%
CCc1ccc(CCC(=O)Nc2nccs2)o1 2.3%
CCn1c(SCC(N)=O)nc2c1c(=O)n(C)c(=O)n2C -11%
Cc1ccc(S(=O)(=O)N2CCCCC2)cc1NC(=O)COC(=O)C1CC2C=CC1C2 (configuration not stated) -2.7%
CCn1nc(C)c(/C=N/NC(=O)Cn2nnc(N)n2)c1C -1.9%
COC(=O)c1ccccc1NC(=S)NC(=O)c1ccc2c(c1)OCO2 7.9%
COc1ccccc1-c1c(-c2ccc(O)cc2O)n[nH]c1C(F)(F)F 5.7%
COC(=O)c1sc(NC(=O)c2c(F)cccc2F)c(C#N)c1C -4.7%
O=C(N1CCCCC1)C1(c2ccccc2)CCCCC1 4.3%
COCCN(CCOC)C(=S)Nc1ccccc1 12.7%
O=C(O)CSc1nc2ccccc2n1-c1ccccc1 6.1%
C=C(c1ccc(OC)cc1)c1ccc(OC)cc1 -8%
COc1ccc(/C=C(\C#N)C(=O)NC(C)c2ccccc2)cc1O (configuration not stated) 4.5%
COc1ccccc1N1CCN(CCCCOc2ccc(C)cc2C)CC1 18.9%
Clc1ccccc1OCCCn1ccnc1 -2.4%
CCOC(=O)c1sc(NC(=O)c2cc(-c3ccccc3C)nc3ccccc23)c(C#N)c1C -36.6%
CCOC(=O)c1c(C)[nH]c(C)c1S(=O)(=O)NCCN1CCN(c2cc(Cl)ccc2C)CC1 11.1%
Cc1nc2ccccc2c2c1C(=O)N(C(C)C)C2=O -5.2%
Cc1sc(NC(=O)c2cc(-c3ccccc3)nc3ccccc23)c(C(N)=O)c1C -0.9%
Cc1cc(C2(c3ccc(O)c(C)c3)C(=O)Nc3ccccc32)ccc1O 5%
Cc1c(N=Cc2c(O)n(C)c(=O)c3ccccc23)c(=O)n(-c2ccccc2)n1C 1.5%

inhibition, active:
CCCC(=O)N(C1CC(C)C(C#N)(C#N)C1(C#N)C#N)N(C)C (configuration not stated) 98.9%
Cc1ccc(OCCN2CCN(CC(O)Cn3c4ccccc4c4ccccc43)CC2)cc1 (configuration not stated) 72.6%
Cc1cc(C)c(Nc2cc(S(=O)(=O)O)c(N)c3c2C(=O)c2ccccc2C3=O)c(C)c1 66.8%
O=C1CC(SC(=Nc2ccccc2)Nc2ccccc2)C(=O)N1c1ccc(Cl)c(Cl)c1 (configuration not stated) 72.2%
CSc1nc(Cl)c(C#N)c(-c2ccc(C)cc2)n1 68.5%
COc1ccc2c(c1)NC(c1ccc(N(C)C)cc1)c1cccn1-2 (configuration not stated) 67%
